# SW480 rerep = A quantitative high throughput screen for small molecules that induce DNA re-replication in SW480 colon adenocarcinoma cells; SW480 DNA re-replication, Hoechst DNA content imaging, 48 h; Potency, µM (series often up to 46.1 µM), for inactives: top-dose re-replication activation, usual class: activators; actives 1.8% (n = 340,000); AID 624297, 2012; further: % of control where 0% means no effect; nearly all actives have a fitted effect of over 55% in size
#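 DNA re-replication was detected as more nuclei of elevated Hoechst intensity after 48 hr exposure to compound (23 nL pinned per well of 250 cells).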
# MCF10A rerep = A quantitative high throughput screen for small molecules that induce DNA re-replication in MCF 10a normal breast cells. MCF 10A DNA re-replication, Hoechst nuclear intensity, 48 h. Potency, µM (titrated, usually from 46.1 µM), for inactives: at the top dose activity, positive = re-replication, most hits filed as activators. actives 2.9% (n = 350,000); further: % of control where 0% means no effect; nearly all actives have a fitted effect of over 50% in size
# KB-V1 cytotox = qHTS assay for MDR1-selective chemotherapeutics: Primary screen using the drug-selected MDR subline cells KB-V1. KB-V1 MDR cells viability, CellTiter-Glo, 72 h. Potency, µM (series often up to 46.1 µM), hits mostly cytotoxic. actives 3.4% (n = 400,000); further: on the % scale 0 is the no-effect control and ±100 the full control effect; nearly all actives have a fitted effect of over 60% in size
#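 Following 72 h at 37 degrees C with compound, KB-V1 cell viability was read by CellTiter-Glo luminescence, medium being phenol-red-free DMEM plus 10% FBS; concentration-response parameters came from normalized, curve-fitted qHTS data.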
# KB-3-1 tox = qHTS assay for MDR1-selective chemotherapeutics: Primary screen using the parental adenocarcinoma cell KB-3-1; KB-3-1 viability, CellTiter-Glo ATP luminescence, 72 h; actives 1.4% (n = 400,000); AID 1347075, 2019; Potency, µM (top dose mostly 46.1 µM), actives largely listed as cytotoxic; further: on the % scale 0 is the no-effect control and ±100 the full control effect; nearly all actives have a fitted effect of over 60% in size
#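 Screening of KB-3-1 cells (DMEM, 10% FBS, phenol-red free) ran from lowest to highest compound concentration; after 72 h at 37 °C viability was read luminescently and curves fitted.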
# RORg inh = qHTS for inhibitors of ROR gamma transcriptional activity. Drosophila S2 Gal4-RORgamma UAS-luciferase reporter, 20 h. actives 5.4% (n = 310,000). Nuclear receptor ROR-gamma (Mus musculus), P51450. AID 2551, 2010. Potency, µM (series often up to 53.6 µM), for the others: at the highest dose activity change, negative = inhibition, usual class: inhibitors; further: on the % scale 0 is the no-effect control and ±100 the full control effect; nearly all actives have a fitted effect of over 60% in size
# Target sequence (P51450 whole entry, looked up, the tested form may be a part): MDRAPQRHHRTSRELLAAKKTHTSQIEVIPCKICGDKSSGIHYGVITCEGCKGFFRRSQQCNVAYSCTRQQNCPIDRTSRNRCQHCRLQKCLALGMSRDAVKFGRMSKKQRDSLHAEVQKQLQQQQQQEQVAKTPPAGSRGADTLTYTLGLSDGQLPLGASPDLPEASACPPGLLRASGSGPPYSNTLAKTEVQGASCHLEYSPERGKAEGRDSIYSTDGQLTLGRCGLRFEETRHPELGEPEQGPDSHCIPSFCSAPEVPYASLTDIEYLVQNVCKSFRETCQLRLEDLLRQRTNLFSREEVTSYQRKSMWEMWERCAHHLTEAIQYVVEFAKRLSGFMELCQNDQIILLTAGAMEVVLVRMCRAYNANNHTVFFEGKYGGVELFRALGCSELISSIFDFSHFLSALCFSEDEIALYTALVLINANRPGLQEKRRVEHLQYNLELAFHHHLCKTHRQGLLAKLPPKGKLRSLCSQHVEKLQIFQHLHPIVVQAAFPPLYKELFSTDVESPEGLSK
#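 ROR gamma transcriptional activity was tracked as Gal4-UAS luciferase output in stably transfected Drosophila Schneider cells, with compound added 1 hr before 700 uM copper sulfate induction and a 20 hr ambient-temperature incubation.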
# Gal4-VP16 FLuc = VP16 counterscreen qHTS for inhibitors of ROR gamma transcriptional activity; Drosophila S2 Gal4-VP16 UAS-luciferase, luminescence, 20 h; Potency, µM (titrated, usually from 53.6 µM), without a hit: at the highest dose activity, negative = inhibition, usual class: inhibitors; actives 3.5% (n = 310,000); AID 2546, 2010;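 further: Gal4-VP16 expression switched on by copper sulfate through the metallothionein promoter; on the % scale 0 is the no-effect control and ±100 the full control effect; nearly all actives have a fitted effect of over 50% in size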
# * hit, by the source's call; i = inactive; ? = inconclusive; . = not tested or not shown; ! = not active in a repeat; [ ] = dose if it differs, or a comment. An excerpt weighted towards active compounds, which were near 10% of everything screened. The call rests on the fitted dose curve; in most records, active means well fitted curve in the direction sought with a large enough effect; inconclusive means small, poorly fitted or top-dose-only effect, or another doubt; inactive means no such curve, though single readings can be large; an effect the other way counts as inactive or inconclusive. Potency means the concentration at half of the fitted maximal effect.
SMILES,SW480 rerep,MCF10A rerep,KB-V1 cytotox,KB-3-1 tox,RORg inh,Gal4-VP16 FLuc
CC(C)(C)NC(=O)COC(=O)c1ccccc1Nc1ccc(SC(F)F)cc1,5%,?,i,?,-40%,?
CCCc1nnc(NC(=O)CN2C(=O)c3ccccc3C2=O)s1,-4%,1%,i,i,0%,-10%
COc1cc2c(cc1NC(=O)CN(C)Cc1nc3ccccc3c(=O)[nH]1)oc1ccccc12,0%,11%,?,?,4.5µM*,11µM*
CCN(C(=O)CSc1nc2ccccc2n1CC(=O)NCc1ccc(OC)cc1)c1ccccc1,.,.,i,i,.,.
COCCCN1C(=O)C(CC(=O)NC(c2ccccc2)c2ccccc2)CC(C(=O)N(C(C)C)C(C)C)=C1C (stereo unspecified),.,.,i,i,.,.
CN(Cc1nc(-c2ccncc2)no1)S(=O)(=O)c1ccc(Br)cc1,-5%,-5%,15µM*,i,11%,-2%
O=C(/C=C/c1ccccc1Cl)Nc1cccc([S+](=O)([O-])Nc2ccccc2F)c1,.,.,i,?,.,.
COc1ccc(Cl)cc1C(=O)O/N=C(\N)c1ccccn1,-8%,4%,i,i,32%,-13%
Cc1ccsc1/C=C/c1ccc2ccccc2n1,-2%,?,?,?,10µM*,?
COc1ccc(Br)cc1CN(C)CC(=O)Nc1cc(Cl)ccc1Cl,4%,?,7.3µM*,i,44%,-8%
CC(=O)N1CCC(C(=O)N2c3ccccc3N=C(c3ccc(C(F)(F)F)cc3)C2C(=O)NC2CCCC2)CC1 (stereo unspecified),.,.,i,i,.,.
CCc1ccc(-c2cn3nc(C)c(C)nc3n2)cc1,16%,?,18µM*,i,7.1µM*,?
COC(=O)c1ccc(NC(=O)n2ncc3c(C)cccc32)cc1,.,.,i,i,.,.
Cc1ccc2nc(SCC(=O)NNC(=O)c3ccccc3)[nH]c2c1,-6%,-4%,i,i,-5%,-12%
Cc1cnc(C(=O)Nc2nnc(SCc3c(Cl)cccc3Cl)s2)cn1,-5%,?,?,i,2µM*,5µM*
COCCCNC1=C(Cl)C(=O)c2ccccc2C1=O,24%,?,?,?,-28%,-18%
OCCCNc1nc(-c2ccc(Cl)cc2)nnc1-c1ccc(Br)cc1,3%,0%,i,23µM*,?,-12%
CNc1cc(C(F)(F)F)nc(-c2ccccn2)n1,-18%,-1%,i,i,0.71µM*,13µM*
Cc1ccc(C(=O)NC(=S)N(C)C2CCCCC2)cc1,1%,10%,i,i,2.2µM*,3.2µM*
Cc1cc(Cl)ccc1OCC(=O)NNC(=O)c1cnccn1,-4%,7%,i,i,7.1µM*,?
Cc1cc(C)c(-c2csc(NC(=O)/C=C/c3cccs3)n2)c(C)c1,?,?,5.2µM*,?,-29%,-30%
CN1CCN(C(=S)Nc2ccccc2Cl)CC1,?,-5%,i,i,-8%,4%
COC(=O)C1=C(O)C(C(=O)OC)C(c2ccc(C)cc2)C(C#N)(C#N)C1c1ccc(C)cc1 (stereo unspecified),?,?,?,7.3µM*,?,?
CC(C)Cc1ccc(S(=O)(=O)N2CCC(c3ccncc3)CC2)cc1,.,.,i,?,.,.
O=[N+]([O-])c1ccc(Cl)c(/C=N/n2c(COc3ccccc3)n[nH]c2=S)c1,?,?,16µM*,i,?,-2%
SMILES,SW480 rerep,MCF10A rerep,KB-V1 cytotox,KB-3-1 tox,RORg inh,Gal4-VP16 FLuc
O=[N+]([O-])c1ccc(N2CCN(C(=S)Nc3ccccc3)CC2)cc1,2%,0%,i,i,-4%,-3%
COc1ccc(/C=C2\SC(=Nc3ccccc3OC)NC2=O)cc1,?,3.3µM*,?,?,?,?
COc1cc(OC)c(NC(c2nnc(-c3ccccc3)o2)c2ccc(F)cc2Cl)cc1Cl (stereo unspecified),.,.,i,i,.,.
CN(Cc1nc(-c2ccccn2)no1)S(=O)(=O)c1ccccc1,-1%,-3%,i,i,1%,-1%
CCOC(=O)C(=O)N(Nc1ccc(C)cc1)c1ccc(C)cc1,-7%,8%,i,i,-29%,24%
Cc1ccc(NC(=O)CCNS(=O)(=O)c2ccc3c(c2)CCCC(=O)N3)cc1,.,.,i,i,.,.
COc1ccc(Br)c(Cn2c(C)c(C(=O)NCc3cccc([N+](=O)[O-])c3)sc2=O)c1,.,.,?,i,.,.
Clc1ccccc1Cn1cccc1C1=NC(Cc2ccccc2)CO1 (stereo unspecified),.,.,i,i,.,.
Cc1cc(C)c2sc(NNC(=O)C3COc4ccccc4O3)nc2c1 (stereo unspecified),?,?,?,i,2.8µM*,18µM*
O=C(O)/C=C/C(=O)Nc1ccccc1C(=O)OCC(=O)c1ccc2c(c1)OCCO2,19%,?,i,i,7.9µM*,8.9µM*
COc1cc(/C=N/NC(=S)NCCN2CCOCC2)ccc1O,-11%,10%,i,i,?,-10%
Cc1ccc2c(c1)N(C(=O)NC1CCCCC1)C(C)(C)CC2C (stereo unspecified),?,9.2µM*,i,i,24%,3%
COc1ccc(OC)c(CNS(=O)(=O)c2c(C(=O)N3CCCCCC3)c(C)n(C)c2C)c1,.,.,i,i,.,.
O=C1c2[nH]nc(-c3ccccc3O)c2C(c2cccc(OCc3ccccc3)c2)N1CCCO (stereo unspecified),.,.,i,i,.,.
CN(Cc1ccccc1)N=Nc1nc[nH]c1C(N)=O,.,.,i,i,.,.
O=C(Cc1ccccc1)NCc1ccncc1,2%,7%,i,i,6.3µM*,?
O=C(N=Nc1c(O)n(Cc2ccccc2)c2ccccc12)c1ccc(O)cc1,-10%,6%,15µM*,?,?,-26%
CC1CCC2C(=O)OC(CO)CN2C1c1ccc(Br)cc1 (stereo unspecified),.,.,.,.,12%[10 µM],-4%[10 µM]
CC(=O)c1ccc(NC(=S)Nc2ccc(N3CCOCC3)cc2)cc1,3%,-5%,i,i,-23%,-10%
COc1ccc(C(=O)Nc2ccc(N3CCOCC3)cc2)cc1OC,-3%,13%,16µM*,?,?,2%

# Source: PubChem BioAssay
